PubChem BioAssay AID1671188 (National Center for Advancing Translational Sciences (NCATS), 2021)
Among all 100,000 compounds or so, about 250 (0.25%) were called active. Inconclusive results (about 7%) are left out. The full list was thinned out, with actives kept by preference. A number with no mark means an inactive call. Calls follow the shape of the dose curve; as a rule, active = well fitted inhibition curve with a large enough effect; inconclusive = small, poorly fitted or top-dose-only effect; inactive = flat fitted curve, though single readings scatter.

These compounds were tested against Alanine aminotransferase 2 (Homo sapiens) (UniProt Q8TD30) (assay: Primary qHTS assay for inhibitors of Glutamate pyruvate transaminase 2 (GPT2)). Conditions: Recombinant GPT2, coupled pyruvate oxidase/HRP Amplex Red fluorescence; series mostly up to 57.7 µM; activity change, negative = inhibition: at the top concentration.
Alanine aminotransferase 2 (Homo sapiens), sequence (Q8TD30 whole entry, looked up): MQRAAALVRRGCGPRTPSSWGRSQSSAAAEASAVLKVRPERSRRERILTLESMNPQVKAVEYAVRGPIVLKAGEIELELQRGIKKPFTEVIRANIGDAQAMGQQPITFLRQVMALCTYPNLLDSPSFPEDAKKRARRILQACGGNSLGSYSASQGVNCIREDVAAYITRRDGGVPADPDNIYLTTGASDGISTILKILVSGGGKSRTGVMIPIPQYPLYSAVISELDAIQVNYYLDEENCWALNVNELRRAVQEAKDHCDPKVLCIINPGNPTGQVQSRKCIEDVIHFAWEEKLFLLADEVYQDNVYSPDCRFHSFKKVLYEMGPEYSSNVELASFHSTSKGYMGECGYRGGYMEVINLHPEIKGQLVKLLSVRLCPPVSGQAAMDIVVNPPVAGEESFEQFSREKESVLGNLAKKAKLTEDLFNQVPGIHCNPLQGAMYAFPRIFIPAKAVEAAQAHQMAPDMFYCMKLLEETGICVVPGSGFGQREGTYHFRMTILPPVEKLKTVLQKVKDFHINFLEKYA
Description: Assay Provider: Zhenghe John Wang Ph.D.
Case Western Reserve University, Cleveland OH
Glutamate pyruvate transaminase 2 (GPT2) catalyzes the reversible transamination of glutamate and pyruvate to provide a-ketoglutarate and alanine. We have optimized an assay for GPT2 enzymatic activity that couples pyruvate formation to detection of fluorescence using an established pyruvate oxidase/horseradish peroxidase / Amplex Red system.
Screening conditions were 250uM a-KG, 2mM L-alanine, and 10ng/uL GPT2 in […] of solution; 10uL of Amplex reaction mix (outlined below) were added so that final concentrations of Amplex reagents in 50uL were 0.2mM ThPP, 0.2U/mL PO and HRP, and 50uM Amplex.
NOTE: The volume of GPT2 in the system depends on the activity of it. The activity is different every batch. You need to test the activity before the assay. For full plate assay with automation, plate 20uL of GPT2 buffer to pin into, then add 10uL of GPT2 dilution followed immediately by 10uL of substrate dilution. 2 Columns of the plate were devoted to GPT2 buffer ([…] PH7.5, 0.0001% Tween) + 50uM AOA (known GPT2 inhibitor) to serve as a positive control. Complete the assay as normal. Amplex-red buffer: […] PH7.5, 1 mM EDTA, 1 mM MgCl2.
1. Combine a-KG and L-alanine at desired concentrations and incubate for at least 10 minutes at 37C. Stocks of L-alanine and a-KG are diluted in distilled water. However, the stocks were diluted in GPT2 buffer for the assay.
2. Prepare GPT2 dilution at the desired concentration in GPT2 buffer.
3. Plate 40uL of GPT2 dilution with 40uL of substrate dilution and let incubate for 30 minutes at room temperature.
4. Add 20uL of Amplex reaction mix prepared as follows: 1.5uL 200U/mL Horseradish Peroxidase, 200mM Thiamine Pyrophosphate, 200U/mL Pyruvate Oxidase; 7.5uL 10mM Amplex Red; 288uL Amplex Buffer.
5. Incubate for 30 minutes at room temperature in the dark, then image using AM_Amplex_Fluorescence on plate reader nearest the window.
% is scaled to controls: 0 for no effect and ±100 for the full control effect; potency is read from the fitted curve at half-maximal effect.
Also: nearly all actives have a fitted effect of over 60% in size.

SMILES | outcome | activity change, negative = inhibition | Potency
COc1cccc(CN2C(=O)OC3(CCN(C(=O)c4scnc4C)CC3)C2(C)c2cccnc2)c1 (centres undefined) | inactive |  | 
CO[C@@H]1COCC[C@H]1NC(=O)c1cn(CCN2CCNCC2)nn1 | inactive |  | 
C#CCNC(=O)c1cn2cc(-c3ccccc3)sc2n1 | inactive [at 88.5 µM] |  | 
C=CCN(C)C(=O)C[C@@H]1c2nc(NC(=O)c3ccc(C(C)(C)C)cc3)sc2C[C@@H]2[C@](C)(CO)[C@H](O)CC[C@]21C |  | 1.21% | 
O=C(Cc1ccc(F)cc1)N1CCC(C(=O)N2CCC(c3nc4ncccc4[nH]3)CC2)C1 (centres undefined) |  | 1.34% | 
Cc1nc([C@H]2CCN(Cc3ccoc3)C[C@H]2NC(=O)C2CC2)n[nH]1 | inactive |  | 
CC(=O)/C(C)=N/O |  |  | 20 µM (active)
O=C(NCCc1ccccc1)C1CN(C2CCCCC2)C(=O)N1 (centres undefined) |  | 2.65% [at 88.5 µM] | 
NC1(C(=O)NCCC2CCCN(Cc3ccc4occc4c3)C2)CC1 (centres undefined) |  | -9.89% | 
Cc1nc(C)c(C(=O)N2CCc3nnc([C@@H]4C[C@@H](O)CN4C(C)C)n3CC2)s1 | inactive |  | 
CCCNC(=O)N1CCCCC1c1nc(CCOc2ccc(F)cc2)no1 (centres undefined) |  | -7.85% | 
CCC(C)Oc1ccccc1CN1CCC(CO)(CN2CCCC2)CC1 (centres undefined) | inactive |  | 
O=C(C1COc2ccccc2O1)N1CCc2c(nc3cc(-c4ccccc4)[nH]n3c2=O)C1 (centres undefined) | inactive |  | 
Cc1ccc2c(C)c(C(=O)N3CCCC3c3nc(C(C)C)no3)oc2c1C (centres undefined) |  | 3.09% | 
O=C(NCCc1ccccn1)C1CCCN(c2nc(-c3ccccc3)nc3c2CCC3)C1 (centres undefined) |  | 2.94% | 
CN1CCN(C(=O)c2ccc3oc(-c4ccncc4Cl)nc3c2)CC1 | inactive |  | 
COC(=O)CNC(=O)C1CN(c2ccccc2)C(=O)N1 (centres undefined) | inactive [at 88.5 µM] |  | 
O[C@@H]1C[C@@H](c2nc(-c3cccnc3)no2)N(Cc2cccs2)C1 | inactive |  | 
O=C(c1ccc(C(F)(F)F)cc1)N1CCN(c2ccnc3ccnn23)CC1 | inactive |  | 
COc1ccc(C(=O)N2C[C@@H](Oc3cccnc3)C[C@H]2C(=O)N2CCOCC2)cc1 | inactive |  | 
CN(C)C(=O)NC1CCN(c2nc3ncccc3o2)CC1 | inactive [at 88.5 µM] |  | 
COc1cccc(-c2cccc(C(=O)N3CCN(C(=O)Cc4ccc(F)cc4)CC3)c2)c1 |  | -11.3% | 
Cc1cc(N)n(CC(=O)N[C@@H]2COCC[C@H]2Oc2ccc(C(N)=O)cc2)n1 |  | 2.4% | 
COc1ccc(CN2CCN(c3nc4ccccc4o3)CC2CCO)cc1C (centres undefined) |  | -2.15% [at 11.5 µM] | 
O=C1NCCOCCN(S(=O)(=O)c2cccs2)[C@@H]2CCCC[C@H]12 | inactive |  | 
O=C(c1ccc(C(F)(F)F)s1)N1CCCN(c2nnc3ccccn23)CC1 |  | -8.08% | 
CC(C)NC(=O)N1Cc2[nH]cnc2C[C@H]1c1nc(-c2ccc3c(c2)OCO3)no1 | inactive [at 88.5 µM] |  | 

SMILES | outcome | activity change, negative = inhibition | Potency
Cc1nc(C)c(C)c(N2CCCC(c3nccn3Cc3ccccc3)C2)n1 (centres undefined) |  | 1.46% | 
CN(C)C(=O)CCc1ccc2c(c1)CN(Cc1cn[nH]c1-c1ccc(F)cc1)CCO2 |  | -9.05% | 
COc1ccc(CC(=O)N2CCN(C(=O)c3nc4cccnc4n(Cc4ccc(OC)cc4)c3=O)CC2)cc1 | inactive |  | 
O=C(C1CCCN(Cc2cccc(-c3ccc(F)cc3F)c2)C1)N1CCCCC1 (centres undefined) |  | -2.29% | 
CN(Cc1ccsc1)Cc1nc(C(c2ccccc2)c2ccccc2)no1 | inactive |  | 
CCOC(=O)C(C)Oc1cccn2c(=O)c(-c3cc(C)n(-c4cccc(F)c4)n3)c(C)nc12 (centres undefined) | inactive |  | 
O=C1C[C@H]2CC[C@@H](CN1)N2C(=O)c1csc2nc(-c3ccccc3Cl)cn12 |  | -4.63% | 
Cc1ccc(C(=O)N2C[C@@H](Oc3ccccc3)C[C@H]2C(=O)N2CCCC2)cn1 |  | -20.6% | 
CC(=O)N[C@@H]1C=C(C(=O)N[C@H](CC(C)C)C(N)=O)C[C@@H](O)[C@@H]1O |  | -4.69% [at 88.5 µM] | 
c1ccc2c(c1)CNC1(CCN(Cc3cccc4ccccc34)CC1)CO2 | inactive |  | 
COc1ccccc1CN1CC[C@@H](CO)N(C)c2ncccc2C1 |  | -5.98% [at 88.5 µM] | 
Cn1nccc1-c1cccc(-c2nc(N3CCOCC3)n(C)n2)c1 |  | -1.34% | 
COc1ccc(C(=O)N2CCN(C(C(=O)O)c3cccc(O)c3)CC2)cc1 (centres undefined) |  | -24.9% | 
COc1cccc(CN2C(=O)OC3(CCN(C(=O)C4CCC(OC)CC4)CC3)C2(C)c2cccnc2)c1 (centres undefined) |  | -4.1% | 
Cc1ccc(CN2CCC3(CC2)CN(C2CCC2)CC3CO)o1 (centres undefined) |  | 1.81% | 
Cc1ccc(S(=O)(=O)N2CCCC(CCC(=O)NC3CCCCC3)C2)cc1 (centres undefined) |  | 1.92% | 
COc1ccc(-c2cc(-c3cccc4[nH]ncc34)cn3cncc23)cn1 |  | -3.99% [at 88.5 µM] | 
O=C(NCc1cccnc1)[C@@H]1C[C@@H](O)CN1C1CCN(C(=O)C2(c3ccccc3)CC2)CC1 | inactive |  | 
Cc1ccccc1CN1CCCn2nc(C)c(-c3cccnc3N3CCOCC3)c21 | inactive [at 88.5 µM] |  | 
Cn1cc(CN2CCCN(C(=O)c3ccco3)CC2)c(-c2ccc(C3CCCCC3)cc2)n1 |  | -7.7% | 
COc1cccc(-c2ccc(C(=O)N3CCC(NC(=O)c4ccccc4OC)CC3)cc2)c1 |  | -18.1% | 
C=CCn1cc2c3c(cccc31)[C@H](CC(C)C)N[C@H](C(=O)NCC1CC1)C2 |  | -3.39% [at 88.5 µM] | 
Cc1ccc(C(=O)Nc2ccc(C(O)[C@H]3COCC(=O)N3Cc3ccccc3F)cc2)cc1 (some centres undefined) | inactive |  | 
CN(Cc1cccnc1)C(=O)CC(c1ccccc1)c1ccc(Cl)cc1 (centres undefined) |  | -5.94% | 
CC(=O)c1ccc(NC(=O)O[C@@H]2CO[C@H]3[C@@H]2OC[C@@H]3Nc2nccc(-c3ccco3)n2)cc1 | inactive |  | 
Cc1noc(C)c1CCCNC(=O)c1ccc(N(C)C2CCOC2)nc1 (centres undefined) | inactive |  | 
CCCNC(=O)N1CCn2nnc(CCC(=O)N3CCOCC3)c2C1 |  | 0.613% | 
